Experimental data reported in PubChem BioAssay AID1159577 (Broad Institute, 2015).
Among all 1,300 compounds or so, about 240 (18%) were called active. Not shown: some 8% with an inconclusive outcome. Only a sample is shown. Measured potencies and affinities stand elsewhere. Values without a mark were called inactive. The rule behind the calls is not given here.

experiment: HepG2 cell cytotoxicity, dose response, cytotoxicity control, cherry-picked samples (AID 1159577); conditions: HepG2 cytotoxicity counterscreen, plate reader; series mostly up to 19.5 µM; activity change, negative = cytotoxicity: at the top concentration;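 note: 0% = neutral control wells and -100% = positive control wells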

In order of falling “activity change, negative = cytotoxicity” value:
1. C[C@H]1CN([C@@H](C)CO)C(=O)c2c(c3ccccc3n2C)-c2ccccc2CO[C@@H]1CN(C)S(=O)(=O)c1cccc(F)c1  15.1% [at 21 µM]
2. C/C=C/c1ccc([C@H]2[C@@H](CO)N(CC3CCCC3)[C@@H]2CNC(=O)NC(C)C)cc1  7.86% [at 21 µM]
3. COc1ccc(NC(=O)N(C)C[C@H]2OCc3ccccc3-c3c(n(C)c4ccccc34)C(=O)N([C@@H](C)CO)C[C@H]2C)c(OC)c1  7.72% [at 21 µM]
4. C/C=C/c1ccccc1[C@@H]1[C@@H](CO)N(S(=O)(=O)c2cccc(F)c2)[C@H]1C#N  -0.51% [at 21 µM]
5. CC(C)(C)[S@](=O)N1Cc2cc(C(=O)NCCN3CCCC3)nc(-c3cccc(-c4ccc(C#N)cc4)c3)c2[C@@H]1CCO  -4.11% [at 21 µM]
6. C/C=C/c1ccc([C@H]2[C@@H](CO)N(CC3CCCCC3)[C@@H]2CNC(C)C)cc1  -4.8% [at 21 µM]
7. C/C=C/c1ccc([C@H]2[C@@H](CO)N(C(=O)CC)[C@@H]2CNCC2CCCCC2)cc1  -6.29% [at 21 µM]
8. C[C@H](CO)N1C[C@H](C)[C@H](CN(C)Cc2ccc(Oc3ccccc3)cc2)Oc2ccc(NS(=O)(=O)c3ccc(Cl)cc3)cc2CC1=O  -10.2% [at 21 µM]
9. C[C@H]1CN([C@@H](C)CO)C(=O)c2cc(NC(=O)Nc3cccc4ccccc34)ccc2O[C@@H]1CN(C)Cc1ccc(Oc2ccccc2)cc1  -10.6% [at 21 µM]
10. CCCC(=O)Nc1ccc2c(c1)OC[C@@H](C)N(Cc1cc(-c3ccccc3)on1)C[C@@H](C)[C@H](OC)CN(C)C2=O  -15.5% [at 21 µM]
11. C/C=C/c1ccc([C@H]2[C@@H](C#N)N(C(=O)NC3CCCC3)[C@@H]2CO)cc1  -18.6% [at 21 µM]

In order of falling “activity change, negative = cytotoxicity” value:
1. CO[C@H]1CN(C)C(=O)c2cc(NC(=O)C3CC3)ccc2OC[C@@H](C)N(Cc2cc(F)ccc2F)C[C@H]1C  30.6%
2. COc1ccc2c3c(n(C)c2c1)[C@H](CO)N(C(=O)c1ccccc1)CC31CCN(C(=O)c2ccccc2)CC1  28.5%
3. C[C@H](CO)N1C[C@H](C)[C@@H](CN(C)C(=O)Nc2cccc3ccccc23)Oc2ccc(NC(=O)Nc3cccc4ccccc34)cc2CC1=O  27.7%
4. CCC(=O)N1C[C@H](C)[C@H](OC)CN(C)C(=O)c2cc(NC(=O)Nc3cccc(F)c3)ccc2OC[C@@H]1C  22.1%
5. CCCc1cn([C@H]2C[C@@H]3O[C@H](CO)CC[C@@H]3O[C@@H]2CCc2ccc(-c3ccc(OC)cc3)cc2)nn1  15.6%
6. OC[C@H]1CC[C@@H]2O[C@H](CCc3ccc(C#CCc4ccccc4)cc3)[C@@H](n3cc(-c4ccccc4)nn3)C[C@@H]2O1  12.9%
7. CCC(=O)N1CCC2(CC1)CN(Cc1ccc3c(c1)OCO3)[C@@H](CO)c1c2c2ccc(OC)cc2n1C  12.7%
8. C[C@@H]1CN([C@@H](C)CO)C(=O)c2cccc(NC(=O)Nc3ccccc3)c2O[C@@H]1CN(C)C(=O)Nc1ccc(F)cc1  11.6%
9. C[C@@H]1CN([C@H](C)CO)C(=O)c2cc(NC(=O)Nc3ccc(C(F)(F)F)cc3)ccc2O[C@H]1CN(C)C(=O)Nc1cccc2ccccc12  10.9%
10. COc1ccc(-c2ccccc2[C@H]2[C@@H](CO)N(C(=O)C3CCOCC3)[C@H]2C#N)cc1  10.6%
11. C[C@H](CO)N1C[C@H](C)[C@H](CN(C)S(=O)(=O)c2ccc(F)cc2)OCc2ccccc2-c2c(n(C)c3ccccc23)C1=O  9.68%
12. CCCN1C[C@@H](C)[C@H](OC)CN(C)C(=O)c2ccc(NC(=O)c3cccc(F)c3)cc2OC[C@H]1C  9.31%
13. COc1ccc2c3c(n(C)c2c1)[C@@H](CO)N(CC1CCCCC1)CC31CCN(Cc2nccs2)CC1  9.04%
14. O=C(Nc1ccccc1F)N1CCCCN2[C@@H](CO)[C@H](c3ccc(C#Cc4cccnc4)cc3)[C@@H]2C1  8.61%
15. C[C@H](CO)N1C[C@H](C)[C@@H](CN(C)Cc2ccc(Oc3ccccc3)cc2)Oc2ccc(NS(=O)(=O)c3cn(C)cn3)cc2CC1=O  8.5%
16. CCCN1C[C@H](C)[C@@H](OC)CN(C)C(=O)c2cc(NC(=O)Nc3cccc(F)c3)ccc2OC[C@H]1C  7.72%
17. O=C(C1CCCC1)N1CC[C@@H]2[C@H]1c1cc(C3=CCCCC3)ccc1N[C@@H]2CO  6.34%
18. COc1ccc2c3c(n(C)c2c1)[C@@H](CO)N(C(=O)c1ccccc1)CC31CCN(C(=O)c2ccccc2)CC1  6.24%
19. CCC(=O)N[C@H]1C=C[C@H](CC(=O)NCC2CCCCC2)O[C@@H]1CO  5.5%
20. O=C(Nc1ccccc1F)N1CCCCN2[C@H](CO)[C@H](c3ccc(C#Cc4cccnc4)cc3)[C@@H]2C1  4.47%
21. CCCC(=O)Nc1ccc2c(c1)OC[C@@H](C)N(Cc1ccc(F)cc1)C[C@@H](C)[C@H](OC)CN(C)C2=O  4.46%
22. CCCc1cn([C@H]2C[C@@H]3O[C@@H](CO)CC[C@@H]3O[C@@H]2CCc2ccc(-c3ccc(OC)cc3)cc2)nn1  3.71%
23. CN1CCCCN2[C@@H](CO)[C@@H](c3ccc(-c4cccnc4)cc3)[C@@H]2C1  2.85%
24. COCC#Cc1ccc([C@@H]2[C@H](CO)N3CCCCN(S(=O)(=O)c4ccc(OC)cc4)C[C@@H]23)cc1  2.6%
25. CC(C)(C)[S@](=O)N1Cc2cc(C(=O)NCCN3CCCCC3)nc(-c3cccc(-c4cccc(C#N)c4)c3)c2[C@@H]1CCO  2.26%
26. COc1ccc2c3c(n(C)c2c1)[C@H](CO)N(Cc1cccnc1)CC31CN(C(=O)NC(C)C)C1  -0.752%
27. CC=Cc1ccc2n(c1=O)C[C@H]1[C@H](CO)[C@@H](C(=O)N3CCC(Cc4ccccc4)CC3)N(CCC)[C@@H]21 (mixture of isomers)  -3.03%
28. CCC(=O)N1CC2(C1)CN(Cc1cc(F)ccc1F)[C@@H](CO)c1[nH]c3cc(OC)ccc3c12  -3.61%
29. C[C@H]1CN([C@@H](C)CO)C(=O)c2c(c3ccccc3n2C)-c2ccccc2CO[C@H]1CN(C)S(=O)(=O)c1ccccc1C#N  -3.86%
30. CCC(=O)N1CCC2(CC1)CN(Cc1cccc(Cl)c1)[C@H](CO)c1c2c2ccc(OC)cc2n1C  -4.12%
31. COCC(=O)Nc1ccc2c(c1)C(=O)N(C)C[C@@H](OC)[C@H](C)CN(CC1CCCCC1)[C@@H](C)CO2  -4.53%
32. OC[C@@H]1CC[C@@H]2O[C@H](CCc3ccc(-c4ccc(F)cc4)cc3)[C@H](n3cc(C4CC4)nn3)C[C@@H]2O1  -5.35%
33. O=C(Nc1cccc(F)c1)N[C@@H]1CC[C@H](CCNS(=O)(=O)c2cccc(Cl)c2)O[C@H]1CO  -6.07%
34. COc1cccc(-c2cn(CC[C@@H]3CC[C@H](NS(=O)(=O)c4ccccc4Cl)[C@H](CO)O3)nn2)c1  -6.11%
35. COc1ccc2c3c(n(C)c2c1)[C@@H](CO)N(C(=O)c1ccc(F)cc1)CC31CN(CC2CCOCC2)C1  -6.16%
36. COc1ccc2c3c(n(C)c2c1)[C@H](CO)N(C(=O)Nc1ccc(F)cc1)CC31CCN(C(=O)c2cccnc2)CC1  -6.19%
37. COc1ccc(S(=O)(=O)N[C@@H]2CC[C@H](CCn3cc(-c4ccccc4F)nn3)O[C@@H]2CO)cc1  -8.13%
38. COc1cccc(-c2ccc([C@H]3[C@H](CO)N4CCCCN(CC5CC5)C[C@@H]34)cc2)c1  -8.37%
39. COc1cccc(NC(=O)N2[C@H](CO)[C@@H](c3ccccc3)[C@H]2CNCC(C)C)c1  -10.2%
40. COc1cccc(-c2ccc3c(c2)[C@H]2[C@H](CCN2C(=O)C2CCCC2)[C@@H](CO)N3)c1  -10.3%
41. COc1ccc2c3c(n(C)c2c1)[C@@H](CO)N(Cc1ccc(Cl)cc1)CC31CCN(CC2CC2)CC1  -10.4%
42. C[C@@H]1CN([C@@H](C)CO)S(=O)(=O)c2ccc(C#Cc3ccncc3)cc2O[C@H]1CN(C)S(=O)(=O)c1ccc(F)cc1  -11%
43. COc1cccc(S(=O)(=O)N(C)C[C@@H]2OCc3ccccc3-c3c(n(C)c4ccccc34)C(=O)N([C@H](C)CO)C[C@@H]2C)c1  -11.8%
44. COc1ccc(C#Cc2ccc3c(c2)[C@@H]2[C@@H](CCN2C(=O)C2CCC2)[C@H](CO)N3)cc1  -13.7%
45. CCc1csc(N2[C@H](C#N)[C@H](c3ccccc3-c3ccc(F)cc3)[C@H]2CO)n1  -13.9%
46. CC=Cc1ccc2n(c1=O)C[C@@H]1[C@@H](CO)[C@H](C(=O)N3CCC(Cc4ccccc4)CC3)N(CCC)[C@H]21 (mixture of isomers)  -14.5%
47. CCCC(=O)N1CC2(C1)CN(S(=O)(=O)c1ccc(C)cc1)[C@@H](CO)c1[nH]c3cc(OC)ccc3c12  -15.7%
48. Cc1ccc(-c2ccccc2[C@H]2[C@@H](C#N)N(C(=O)c3cccc(F)c3)[C@H]2CO)cc1  -17.6%
49. Cc1ccc(S(=O)(=O)N(C)C[C@@H]2OCc3ccccc3-c3c(n(C)c4ccccc34)C(=O)N([C@@H](C)CO)C[C@@H]2C)cc1  -18.7%
50. C[C@@H]1CN([C@@H](C)CO)C(=O)c2cccc(NC(=O)C3CC3)c2O[C@@H]1CN(C)C(=O)Nc1ccc(C(F)(F)F)cc1  -20%
51. COc1ccc2c3c(n(C)c2c1)[C@@H](CO)N(Cc1ccccc1F)CC31CCN(CC2CC2)CC1  -22.2%
52. COc1ccc2c3c(n(C)c2c1)[C@H](CO)N(Cc1ccccc1F)CC31CCN(CC2CC2)CC1  -24.4%
53. COc1ccc2c3c([nH]c2c1)[C@H](CO)N(Cc1cccc(F)c1)CC31CCN(Cc2ccccn2)CC1  -28%
54. O=S(=O)(c1ccccc1)N1C[C@@H]2N[C@H](C1)C2c1ccc(-c2ccc(F)cc2)cc1 (stereo partly drawn)  -31.9%
55. COc1ccc2c3c(n(C)c2c1)[C@@H](CO)N(C(=O)C1CCC1)CC31CN(C(=O)Nc2cccc(F)c2)C1  -35.6%

In the case of `O=S(=O)(c1ccccc1)N1CC[C@@H]2[C@H](CO)Nc3ccc(C#CC4CCCCC4)cc3[C@@H]21`, the “activity change, negative = cytotoxicity” value is reported as -12.5% [at 23.5 µM].

For `COc1ccc2c3c(n(C)c2c1)[C@H](CO)N(Cc1ccncc1)CC31CCN(C(=O)Cc2ccncc2)CC1`, the “activity change, negative = cytotoxicity” value was 9.18% [at 18 µM].
